Records with an inconclusive call do not appear. Calls of active or inactive are those of the source. How the source made its calls, unless noted: active means hit-call score of the fitted dose curve at least 0.9, where 1 is the maximum; inactive means score below 0.9.

Read-out in assay [1]: Pyruvate Dehydrogenase Kinase 4 (PDK4), PDK4 (gene 5166)
The assay is described as follows: LTEA_HepaRG_PDK4: Life Technologies and Expression Analysis (LTEA) Assay for Pyruvate Dehydrogenase Kinase 4 (PDK4) using HepaRG (AID 2283525). The settings on record: mRNA level, 48 h; actives raise or lower the signal. The procedure, abridged:
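HepaRG (human liver line), 48 h chemical exposure, 8-pt half-log CRC top 100 uM, 0.5% DMSO vehicle, duplicates. Readout: TaqMan qRT-PCR of PDK4 mRNA, housekeeping-normalized; gain/loss fit relative to DMSO baseline.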

Read-out in assay [2]: NAD(P)H dehydrogenase [quinone] 1 (NQO1), NQO1 (gene 1728)
The assay is described as follows: LTEA_HepaRG_NQO1: Life Technologies and Expression Analysis (LTEA) Assay for NAD(P)H dehydrogenase [quinone] 1 (NQO1) using HepaRG (AID 2283526). The settings on record: mRNA level, 48 h; actives raise or lower the signal. In a few lines: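 In this assay, gene expression is read by qRT-PCR after 48 h exposure of HepaRG cells to eight concentrations (max 100 uM, half-log) in 0.5% DMSO. Each chemical runs in duplicate, and activity is scored relative to vehicle.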

Read-out in assay [3]: Nuclear factor erythroid 2-related factor 2 (Homo sapiens) (UniProt Q16236)
The assay can be described thus: LTEA_HepaRG_NFE2L2: Life Technologies and Expression Analysis (LTEA) Assay for Nuclear factor erythroid 2-related factor 2 (NFE2L2) Transcription Factor using HepaRG (AID 2283527).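 Further: TaqMan qRT-PCR transcript level normalised to ACTB GAPDH and POLR2A housekeeping genes.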 The note with it: mRNA level, 48 h; actives raise or lower the signal. In a few lines:
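HepaRG, 48 h dosing, 8-pt half-log series from 100 uM in 0.5% DMSO, duplicates. Read-out: NFE2L2 mRNA by qRT-PCR (ACTB/GAPDH/POLR2A normalization). Bidirectional curve fit vs DMSO baseline.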

Read-out in assay [4]: succinate dehydrogenase complex iron sulfur subunit B (SDHB), SDHB (gene 6390)
The assay can be described thus: LTEA_HepaRG_SDHB: Life Technologies and Expression Analysis (LTEA) Assay for succinate dehydrogenase complex iron sulfur subunit B (SDHB) using HepaRG (AID 2283528). The settings on record: mRNA level, 48 h; actives raise or lower the signal. In a few lines: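 HepaRG cells (~100,000/well, plated 48 h) exposed in duplicate for 48 h in serum-free induction medium to 8-point half-log series from 100 uM in 0.5% DMSO; mRNA by qRT-PCR normalised to ACTB, GAPDH, POLR2A; bidirectional fit versus DMSO.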

Read-out in assay [5]: Signal transducer and activator of transcription 3 (Homo sapiens) (UniProt P40763)
The assay is described as follows: LTEA_HepaRG_STAT3: Life Technologies and Expression Analysis (LTEA) Assay for Signal transducer and activator of transcription (STAT3) using HepaRG (AID 2283529). The settings on record: mRNA level, 48 h; actives raise or lower the signal. The procedure, abridged: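 HepaRG, 48 h exposure, 8-pt half-log series (top 100 uM), 0.5% DMSO vehicle, duplicates. Readout: STAT3 transcript by Fluidigm qRT-PCR, housekeeping-normalized; bidirectional fit vs DMSO baseline.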

Read-out in assay [6]: solute carrier (SLCO1B1), SLCO1B1 (gene 10599)
The assay is described as follows: LTEA_HepaRG_SLCO1B1: Life Technologies and Expression Analysis (LTEA) Assay for solute carrier (SLCO1B1) using HepaRG (AID 2283530). The settings on record: mRNA level, 48 h; actives raise or lower the signal. The procedure, abridged:
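HepaRG, serum-free induction medium, 48 h dosing, 8-pt half-log from 100 uM, 0.5% DMSO vehicle, duplicates. Readout: SLCO1B1 mRNA, qRT-PCR, ACTB/GAPDH/POLR2A normalization; up or down fit vs DMSO.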

Read-out in assay [7]: sulfotransferase 2A1 (SULT2A1), SULT2A1 (gene 6822)
The assay is described as follows: LTEA_HepaRG_SULT2A1: Life Technologies and Expression Analysis (LTEA) Assay for sulfotransferase 2A1 (SULT2A1) using HepaRG (AID 2283531). The note with it: mRNA level, 48 h; actives raise or lower the signal. In a few lines:
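Transcript levels of SULT2A1, quantified by qRT-PCR and normalized to three housekeeping genes, serve as the readout. Human HepaRG cultures receive test chemicals for 48 h at up to 100 uM in half-log steps, with 0.5% DMSO vehicle.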

Read-out in assay [8]: Transforming Growth Factor (TGFA), TGFA (gene 7039)
The assay is described as follows: LTEA_HepaRG_TGFA: Life Technologies and Expression Analysis (LTEA) Assay for Transforming Growth Factor (TGFA) using HepaRG (AID 2283532). The settings on record: mRNA level, 48 h; actives raise or lower the signal. The procedure, abridged: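 qRT-PCR read-out of TGFA transcript, normalized to three housekeeping genes, fitted bidirectionally against 0.5% DMSO baseline. Human HepaRG cultures received chemicals for 48 h at eight half-log concentrations, top 100 uM.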

Read-out in assay [9]: Transforming Growth Factor (TGFB1), TGFB1 (gene 7040)
The assay is described as follows: LTEA_HepaRG_TGFB1: Life Technologies and Expression Analysis (LTEA) Assay for Transforming Growth Factor (TGFB1) Transporter using HepaRG (AID 2283533). The note with it: mRNA level, 48 h; actives raise or lower the signal. In a few lines:
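HepaRG, 48 h post-plating, switched to serum-free induction medium; chemicals 100 uM top, half-log, 8 pts, 0.5% DMSO, dup; 48 h exposure; RNA → Fluidigm TaqMan qRT-PCR; norm ACTB/GAPDH/POLR2A; bidirectional fit vs DMSO.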

Read-out in another assay: TIMP1, TIMP1 (gene 7076)
The assay can be described thus: LTEA_HepaRG_TIMP1: Life Technologies and Expression Analysis (LTEA) Assay for TIMP1 using HepaRG (AID 2283534). The note with it: mRNA level, 48 h; actives raise or lower the signal. The procedure, abridged: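 Readout is TIMP1 mRNA level measured by qRT-PCR and normalized to three housekeeping genes. Human HepaRG cells were treated for 48 h in duplicate at eight concentrations up to 100 uM (0.5% DMSO); gain or loss fitted against DMSO.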

Read-out in assay [10]: Tumor necrosis factor receptor 1 (TNFRSF1A), TNFRSF1A (gene 7132)
The assay is described as follows: LTEA_HepaRG_TNFRSF1A: Life Technologies and Expression Analysis (LTEA) Assay for Tumor necrosis factor receptor 1 (TNFRSF1A) using HepaRG (AID 2283535). The note with it: mRNA level, 48 h; actives raise or lower the signal. In a few lines: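 Read-out is TNFRSF1A transcript level by TaqMan qRT-PCR, normalized to three housekeeping genes, scored as gain or loss of signal versus 0.5% DMSO. Human HepaRG cells received test chemicals for 48 h at up to 100 uM (half-log series).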

Read-out in assay [11]: Thyroid Hormone Responsive (THRSP), THRSP (gene 7069)
The assay is described as follows: LTEA_HepaRG_THRSP: Life Technologies and Expression Analysis (LTEA) Assay for Thyroid Hormone Responsive (THRSP) using HepaRG (AID 2283536). The settings on record: mRNA level, 48 h; actives raise or lower the signal. In a few lines: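 qRT-PCR read-out (Fluidigm TaqMan), housekeeping-normalized (ACTB/GAPDH/POLR2A). HepaRG, 48 h chemical exposure, 8-pt half-log series from 100 uM in 0.5% DMSO, duplicates. Bidirectional curve fit vs 0.5% DMSO baseline.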

Read-out in assay [12]: Cellular tumor antigen p53 (Homo sapiens) (UniProt P04637)
The assay is described as follows: LTEA_HepaRG_TP53: Life Technologies and Expression Analysis (LTEA) Assay for Tumor Protein P53 (TP53) using HepaRG (AID 2283537). The settings on record: mRNA level, 48 h; actives raise or lower the signal. The procedure, abridged: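 Differentiated HepaRG cells in serum-free induction medium exposed 48 h in duplicate to 8 half-log concentrations, top 100 uM, 0.5% DMSO. TP53 mRNA by TaqMan qRT-PCR (Fluidigm), normalized to ACTB, GAPDH, POLR2A; fitted bidirectionally versus DMSO.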

Read-out in assay [13]: UDP glucuronosyltransferase (UGT1A1), UGT1A1 (gene 54658)
The assay is described as follows: LTEA_HepaRG_UGT1A1: Life Technologies and Expression Analysis (LTEA) Assay for UDP glucuronosyltransferase (UGT1A1) using HepaRG (AID 2283538). The note with it: mRNA level, 48 h; actives raise or lower the signal. In a few lines:
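mRNA induction or loss of UGT1A1, by TaqMan qRT-PCR, in duplicate HepaRG wells after 48 h exposure to half-log dilutions topping at 100 uM; DMSO (0.5%) served as baseline.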

Read-out in assay [14]: UDP glucuronosyltransferase (UGT1A6), UGT1A6 (gene 54578)
The assay can be described thus: LTEA_HepaRG_UGT1A6: Life Technologies and Expression Analysis (LTEA) Assay for UDP glucuronosyltransferase (UGT1A6) using HepaRG (AID 2283539). The settings on record: mRNA level, 48 h; actives raise or lower the signal. In a few lines:
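HepaRG, 48 h post-plating switch to serum-free induction medium; chemical 48 h, 100 uM top, half-log x8, duplicate, 0.5% DMSO. Phenobarbital 1mM induction control. UGT1A6 mRNA by TaqMan qRT-PCR; gain/loss fit vs DMSO.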

Read-out in assay [15]: X-box binding protein 1 (XBP1), XBP1 (gene 7494)
The assay can be described thus: LTEA_HepaRG_XBP1: Life Technologies and Expression Analysis (LTEA) Assay for X-box binding protein 1 (XBP1) using HepaRG (AID 2283540). The settings on record: mRNA level, 48 h; actives raise or lower the signal. The procedure, abridged:
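Transcript levels of XBP1, measured by qRT-PCR and normalised to three housekeeping genes, were fitted bidirectionally relative to 0.5% DMSO controls. Human HepaRG cells received eight-point half-log dilutions from 100 uM for 48 h.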

Assay [16] can be described thus: LTEA_HepaRG_LDH_cytotoxicity: Cytotoxicity Assessment in the Life Technologies and Expression Analysis (LTEA) Assay (AID 2283563; active means hit-call score of the fitted dose curve at least 0.9, where 1 is the maximum). In a few lines:
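Cells were thawed and plated for 48 h. Medium was then replaced with serum-free induction medium. Chemicals (8 half-log points, maximum 100 uM, 0.5% DMSO) were added in duplicate for 48 h, after which spent medium was assayed for LDH.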

Assay [17] is described as follows: TOX21_p53_BLA_p2_viability: Viability Assessment in the Tox21 HCT-116 p53 Agonism Beta-lactamase Assay, Phase 2 (AID 2283591; active means hit-call score of the fitted dose curve at least 0.9, where 1 is the maximum;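 further: compound exposure lasted 16 h at 37 °C; actives lower the ATP signal meaning cytotoxicity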). The procedure, abridged: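 HCT116 p53-bla cells, 4000/well, dosed after 5 h plating (217-fold dilution of DMSO stocks) and incubated 16 h at 37C. Viability taken as cellular ATP by CellTiter-Glo luminescence after 30 min RT; signal loss marks cytotoxicity.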

Assay [18] can be described thus: ATG_XTT_Cytotoxicity: Cytotoxicity Assessment in the Attagene TRANS-FACTORIAL HepG2 Assay (AID 2283584; active means hit-call score of the fitted dose curve at least 0.9, where 1 is the maximum). In a few lines:
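Cells: human HepG2, transiently transfected with MRTU reporter constructs. Exposure 24 h. Readout: XTT, cell number. Baseline/neg ctrl DMSO; loss-of-signal scored.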

The target in assay [19] is Cellular tumor antigen p53 (Homo sapiens) (UniProt P04637). The assay can be described thus: TOX21_p53_BLA_p2_ratio: Tox21 HCT-116 p53 Agonism Beta-lactamase Assay, Ratio, Phase 2 (AID 2283592; active means hit-call score of the fitted dose curve at least 0.9, where 1 is the maximum). The procedure, abridged:
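Plated HCT116 p53-bla cells (4000/well) received compound after 5 h, then 16 h at 37C/5% CO2. CCF4-AM added, 2 h RT. Ratio of 460 to 530 nm emission taken as the p53 reporter signal.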

Cellular tumor antigen p53 (Homo sapiens), sequence (P04637 whole entry, looked up): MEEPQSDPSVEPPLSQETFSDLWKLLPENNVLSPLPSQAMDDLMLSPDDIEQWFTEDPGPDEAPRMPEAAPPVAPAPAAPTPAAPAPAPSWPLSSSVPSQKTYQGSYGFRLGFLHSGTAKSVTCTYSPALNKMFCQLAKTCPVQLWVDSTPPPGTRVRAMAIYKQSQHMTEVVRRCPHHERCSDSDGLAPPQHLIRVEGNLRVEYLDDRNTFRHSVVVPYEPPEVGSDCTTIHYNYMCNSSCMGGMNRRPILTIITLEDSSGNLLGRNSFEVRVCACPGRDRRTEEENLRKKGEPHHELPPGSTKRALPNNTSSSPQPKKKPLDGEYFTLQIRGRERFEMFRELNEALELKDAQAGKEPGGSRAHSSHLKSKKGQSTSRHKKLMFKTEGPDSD
Signal transducer and activator of transcription 3 (Homo sapiens), sequence (P40763 whole entry, looked up): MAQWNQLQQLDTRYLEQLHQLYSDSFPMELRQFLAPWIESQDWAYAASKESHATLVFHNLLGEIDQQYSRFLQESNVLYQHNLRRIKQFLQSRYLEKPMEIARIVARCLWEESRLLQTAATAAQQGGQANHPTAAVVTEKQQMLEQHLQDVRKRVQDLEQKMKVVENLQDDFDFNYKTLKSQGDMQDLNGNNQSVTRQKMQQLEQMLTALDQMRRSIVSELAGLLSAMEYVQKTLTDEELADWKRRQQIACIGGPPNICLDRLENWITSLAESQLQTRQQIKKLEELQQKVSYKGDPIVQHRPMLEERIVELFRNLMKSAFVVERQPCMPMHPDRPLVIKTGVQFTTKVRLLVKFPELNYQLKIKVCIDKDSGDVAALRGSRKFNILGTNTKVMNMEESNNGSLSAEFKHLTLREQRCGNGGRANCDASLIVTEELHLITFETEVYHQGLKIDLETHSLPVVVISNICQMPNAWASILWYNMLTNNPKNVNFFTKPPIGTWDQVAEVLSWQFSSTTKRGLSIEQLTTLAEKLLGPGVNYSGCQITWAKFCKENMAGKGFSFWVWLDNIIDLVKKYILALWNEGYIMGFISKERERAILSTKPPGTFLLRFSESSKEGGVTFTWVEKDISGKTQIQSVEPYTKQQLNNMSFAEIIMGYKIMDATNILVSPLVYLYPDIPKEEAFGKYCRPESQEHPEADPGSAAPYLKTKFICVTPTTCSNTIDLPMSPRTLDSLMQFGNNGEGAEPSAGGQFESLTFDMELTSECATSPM
Nuclear factor erythroid 2-related factor 2 (Homo sapiens), sequence (Q16236 whole entry, looked up): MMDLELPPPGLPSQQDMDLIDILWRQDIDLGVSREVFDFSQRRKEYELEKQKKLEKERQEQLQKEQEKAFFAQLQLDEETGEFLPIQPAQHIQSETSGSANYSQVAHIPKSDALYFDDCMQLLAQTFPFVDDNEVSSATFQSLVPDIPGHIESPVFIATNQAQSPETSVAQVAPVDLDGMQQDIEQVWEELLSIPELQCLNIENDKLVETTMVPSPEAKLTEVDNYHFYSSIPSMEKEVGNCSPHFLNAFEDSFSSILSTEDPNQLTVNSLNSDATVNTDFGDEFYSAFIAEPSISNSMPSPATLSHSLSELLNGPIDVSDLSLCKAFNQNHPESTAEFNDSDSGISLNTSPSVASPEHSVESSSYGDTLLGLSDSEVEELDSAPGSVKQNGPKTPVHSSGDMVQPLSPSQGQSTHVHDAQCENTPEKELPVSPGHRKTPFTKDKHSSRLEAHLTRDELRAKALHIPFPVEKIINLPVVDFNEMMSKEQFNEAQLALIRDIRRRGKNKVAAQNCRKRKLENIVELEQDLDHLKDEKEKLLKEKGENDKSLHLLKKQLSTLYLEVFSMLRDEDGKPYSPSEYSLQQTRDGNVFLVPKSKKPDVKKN

For orientation: AC50 means the concentration at which the activity in the assay is half-maximal. For the compound `N#C[C@@H]1CC(F)(F)CN1C(=O)CNC1CC2CCC(C1)N2c1ncccn1` (stereo partly specified), the result in assay [1], in assay [2], in assay [3], in assay [4], in assay [6] and in [7] was inactive. Also, the outcome is “inactive” in assay [8]; “inactive” in assay [9]; “inactive” in the assay with TIMP1, TIMP1 (gene 7076); “inactive” in assay [10]; “inactive” in [11]; “inactive” in assay [12]. In addition, the outcome in assay [13], in assay [14], in assay [15], in assay [16] and in assay [17] was inactive. Also, in assay [5], the AC50 was 12.5 µM (active).
For the compound `CCCOC(=O)c1ccc(O)cc1`, the compound was called inactive in assay [1], in assay [2], in assay [4], in assay [5], in assay [6] and in assay [7]. Further, the outcome is “inactive” in assay [8]; “inactive” in assay [9]; “inactive” in the assay with TIMP1, TIMP1 (gene 7076); “inactive” in assay [11]; “inactive” in [12]; “inactive” in assay [13]. The outcome in [14], in assay [15], in [16], in assay [18], in assay [17] and in assay [19] was inactive. Further, the AC50 in assay [10] was 0.779 µM (active).
Take `CCc1ccc(CCOc2ccc(CC3SC(=O)NC3=O)cc2)nc1` (stereo unspecified): the concentration at half-maximal activity (AC50) in [1] is 11.6 µM (active); in [6], 67.5 µM (active); in assay [7], 81.1 µM (active); in [8], 24 µM (active); in assay [11], 83.8 µM (active); in [12], 80.4 µM (active). In addition, the AC50 in assay [13] is 12.2 µM (active). For the same compound, the outcome in assay [2] was “inactive”; in assay [4] it was “inactive”; in assay [5], “inactive”; in [9], “inactive”; with TIMP1, TIMP1 (gene 7076) it was “inactive”; in assay [10] it was “inactive”. Also, the compound was called inactive in assay [14], in assay [15], in assay [16], in [18], in assay [17] and in [19].
